PubChem BioAssay (NCATS)
Records with an inconclusive call do not appear. The source made the active and inactive calls. Unless noted, the call rests on the fitted dose curve; in most records, active means well fitted curve in the direction sought with a large enough effect; inconclusive means small, poorly fitted or top-dose-only effect, or another doubt; inactive means no such curve, though single readings can be large; an effect the other way counts as inactive or inconclusive.

What was measured:
[1] = AP1 Signaling Pathway (AID 357; active means well fitted curve in either direction with a large enough effect, not every such curve was filed as active;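 further: ME-180 reporter cells stimulated with EGF at its EC50 level; on the % scale 0 is the no-effect control and ±100 the full control effect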); conditions: ME-180 AP-1-bla reporter, EGF-induced, beta-lactamase ratio, 5 h; at 7.69 µM (top of the series) unless noted
Procedure, shortened: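 A ratiometric CCF4 readout (405 nm excitation; 460 and 530 nm emission) quantified AP-1-driven beta-lactamase in ME-180 cells after 5 h with compound and EC50 EGF; AC50 values were derived for activators and inhibitors.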

[2] = biological target: Cytochrome P450 1A2 (Homo sapiens) (UniProt P05177); test: p450-cyp1a2 (AID 410; calls by dose curve;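 further: -100% = full effect of reference inhibitor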)
Procedure, shortened: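 Human CYP1A2 (20nM) demethylated Luciferin-ME at its Km (100uM) in 100mM KPO4. After 10 min compound preincubation, NADPH regeneration ran the reaction 60 min at room temperature. Luciferin was read by luminescence, normalized to 57 uM furafylline.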

[3] = Stat Signaling Pathway (AID 446; active means well fitted curve in either direction with a large enough effect, not every such curve was filed as active;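 further: ME-180 cervical cancer cells given 40 pM IL-6 alongside compound; SIE-controlled beta-lactamase reporter measured as 460/530 nm FRET emission ratio; on the % scale 0 is the no-effect control and ±100 the full control effect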)
Procedure, shortened: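 Reporter line: ME-180 cervical carcinoma, SIE-beta-lactamase. Treatment: compound with 40 pM IL-6, 5 hrs, 37 C, in low-serum OPTI-MEM with 10 mM HEPES pH 7.3. Detection: 460/530 nm fluorescence.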

[4] = biological target: Glucocorticoid receptor (Homo sapiens) (UniProt P04150); test: GR-GFP Redistribution (AID 450;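 active means compounds whose dose series gives a full or clear partial fitted curve of increased nuclear translocation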; further: potency means the concentration at half of the fitted maximal effect); conditions: U2OS GR-GFP nuclear translocation, laser cytometry, 2 h
Glucocorticoid receptor (Homo sapiens), sequence (P04150 whole entry, looked up, the tested form may be a part): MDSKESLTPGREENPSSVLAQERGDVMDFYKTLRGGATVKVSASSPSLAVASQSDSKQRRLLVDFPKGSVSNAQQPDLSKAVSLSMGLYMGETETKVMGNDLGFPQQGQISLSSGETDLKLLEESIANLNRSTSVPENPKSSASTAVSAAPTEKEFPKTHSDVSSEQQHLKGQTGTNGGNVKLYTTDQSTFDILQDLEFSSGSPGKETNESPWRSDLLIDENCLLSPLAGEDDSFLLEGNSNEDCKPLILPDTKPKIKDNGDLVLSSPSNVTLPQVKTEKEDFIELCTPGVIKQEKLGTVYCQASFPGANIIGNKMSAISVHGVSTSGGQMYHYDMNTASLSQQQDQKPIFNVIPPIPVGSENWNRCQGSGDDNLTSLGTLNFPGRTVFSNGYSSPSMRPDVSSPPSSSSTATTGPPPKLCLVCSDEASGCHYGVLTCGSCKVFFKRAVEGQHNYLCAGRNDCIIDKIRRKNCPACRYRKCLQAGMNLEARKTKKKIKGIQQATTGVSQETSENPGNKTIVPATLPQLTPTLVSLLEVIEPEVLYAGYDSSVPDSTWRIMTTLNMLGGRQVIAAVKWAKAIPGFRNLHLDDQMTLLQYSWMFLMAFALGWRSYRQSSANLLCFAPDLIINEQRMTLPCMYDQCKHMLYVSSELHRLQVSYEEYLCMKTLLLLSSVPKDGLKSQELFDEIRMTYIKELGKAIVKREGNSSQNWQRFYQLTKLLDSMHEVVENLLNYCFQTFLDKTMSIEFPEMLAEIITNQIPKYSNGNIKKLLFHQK

[5] = biological target: Glucocorticoid receptor (Homo sapiens) (UniProt P04150); test: GR-EFC Redistribution (AID 451; calls by dose curve; further: potency means the concentration at half of the fitted maximal effect); conditions: CHO-K1 GR-EFC translocation, beta-gal luminescence, 2 h
Procedure, shortened: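 CHO-K1 cells expressing nuclear EA and GR-ED fragments of b-gal; compounds titrated up to 46 uM final, 2 h at 37 C. GR nuclear translocation read as complemented b-gal luminescence after 1 h RT detection.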

[6] = biological target: 3',5'-cyclic-AMP phosphodiesterase 4B (Homo sapiens) (UniProt Q07343); test: qHTS Assay for Inhibitors of PDE-IV (AID 607; active means well fitted activation curve with a large enough effect in the main read-out, with a control signal flat, not every such curve was filed as active; further: % of control where 0% means no effect)
Procedure, shortened: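 Cell-based read-out of cAMP via a modified cyclic nucleotide-gated channel and membrane potential dye (535/590 nm) in HEK293 cells expressing PDE4 endogenously. Compounds tested up to 22.9 uM final; 100 uM RO 20-1724 reference.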

[7] = biological target: Guanine nucleotide-binding protein G(i) subunit alpha-1 (Homo sapiens) (UniProt P63096); test: qHTS Assay for Inhibitors of RGS12 GoLoco Motif Activity (Green Fluorophore) (AID 879);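 further: 0% = labeled peptide with Gαi1 and full inhibition = labeled peptide alone without protein; negative values mean loss of peptide binding seen as reduced polarization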
Guanine nucleotide-binding protein G(i) subunit alpha-1 (Homo sapiens), sequence (P63096 whole entry, looked up): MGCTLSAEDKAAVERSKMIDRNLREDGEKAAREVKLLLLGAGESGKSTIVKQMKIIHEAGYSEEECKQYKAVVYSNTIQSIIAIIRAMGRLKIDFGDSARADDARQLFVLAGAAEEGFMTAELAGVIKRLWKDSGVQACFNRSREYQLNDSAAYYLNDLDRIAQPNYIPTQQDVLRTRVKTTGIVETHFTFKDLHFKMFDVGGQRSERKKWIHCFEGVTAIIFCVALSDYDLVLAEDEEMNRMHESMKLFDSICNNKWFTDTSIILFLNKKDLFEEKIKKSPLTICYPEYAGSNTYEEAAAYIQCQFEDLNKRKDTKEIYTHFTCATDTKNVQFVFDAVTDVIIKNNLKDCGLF
Procedure, shortened: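 Fluorescence polarization assay: 50 nM Gαi1 with 10 nM FITC-labeled RGS12 GoLoco peptide in 10 mM Tris pH 7.5, 150 mM NaCl, 0.1 mM GDP, 0.05% NP40, 10 min at room temperature with compound.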

[8] = biological target: Cytochrome P450 3A4 (Homo sapiens) (UniProt P08684); test: qHTS Assay for Inhibitors and Substrates of Cytochrome P450 3A4 (AID 884); further: on the % scale 0 is the no-effect control and ±100 the full control effect; nearly all actives have a fitted effect of over 50% in size
Cytochrome P450 3A4 (Homo sapiens), sequence (P08684 whole entry, looked up): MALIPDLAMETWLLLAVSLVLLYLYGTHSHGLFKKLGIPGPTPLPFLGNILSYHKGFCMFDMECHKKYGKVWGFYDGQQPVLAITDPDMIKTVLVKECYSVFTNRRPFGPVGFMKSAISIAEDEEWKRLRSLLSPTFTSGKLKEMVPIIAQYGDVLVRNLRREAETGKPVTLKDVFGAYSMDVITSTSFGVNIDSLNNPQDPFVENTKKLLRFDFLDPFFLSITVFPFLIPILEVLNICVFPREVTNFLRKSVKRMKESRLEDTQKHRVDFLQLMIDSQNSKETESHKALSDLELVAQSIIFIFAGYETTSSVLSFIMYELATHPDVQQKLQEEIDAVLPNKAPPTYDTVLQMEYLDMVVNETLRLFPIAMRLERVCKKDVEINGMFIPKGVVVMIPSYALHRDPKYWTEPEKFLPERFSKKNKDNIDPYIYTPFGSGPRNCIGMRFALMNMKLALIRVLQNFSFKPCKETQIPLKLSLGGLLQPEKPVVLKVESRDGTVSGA
Procedure, shortened: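 20 nM human CYP3A4 with 25 uM Luciferin-PPXE (at KM) in 200 mM KPO4, preincubated 10 min with compound; NADPH regeneration started a 60 min RT reaction. Luciferin detected by luminescence, normalized to 57 uM ketoconazole as full inhibition.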

[9] = qHTS Assay for Identification of Small Molecule Agonists for Hypoxia Response Element Signaling Pathway (AID 914; active means well fitted activation curve with a large enough effect in the signal ratio, with a control signal flat, not every such curve was filed as active; the % refers to the signal ratio; further: % of control where 0% means no effect); conditions: ME-180 (cervical carcinoma) HRE-bla reporter, beta-lactamase ratio, CoCl2, 17 h; activation: stronger effect = higher value
Procedure, shortened: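 Reporter activity (beta-lactamase, CCF4 460nm/530nm ratio) in HRE-bla ME-180 cells is recorded after 17 h compound exposure with EC50 CoCl2 at 37 degrees Celsius. AC50 values come from titration data.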

[10] = qHTS Assay for Identification of Small Molecule Agonists for Thrombopoietin (TPO) Signaling Pathway (AID 917); further: on the % scale 0 is the no-effect control and ±100 the full control effect
Procedure, shortened: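 IL-3-dependent murine pro-B Ba/F3 cells, stably transfected with human TPO receptor and GpIIb-promoter luciferase, are incubated 24 hrs at 37 C with test compound and 26 pM TPO; luciferase signal is read after 10 min at room temperature.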

[11] = biological target: Muscarinic acetylcholine receptor M1 (Rattus norvegicus) (UniProt P08482); test: qHTS Assay for Antagonists of Acetylcholine Muscarinic M1 Receptor: Measurement of IP-One Response (AID 944); further: nearly all actives have a fitted effect of over 75% in size
Muscarinic acetylcholine receptor M1 (Rattus norvegicus), sequence (P08482 whole entry, looked up): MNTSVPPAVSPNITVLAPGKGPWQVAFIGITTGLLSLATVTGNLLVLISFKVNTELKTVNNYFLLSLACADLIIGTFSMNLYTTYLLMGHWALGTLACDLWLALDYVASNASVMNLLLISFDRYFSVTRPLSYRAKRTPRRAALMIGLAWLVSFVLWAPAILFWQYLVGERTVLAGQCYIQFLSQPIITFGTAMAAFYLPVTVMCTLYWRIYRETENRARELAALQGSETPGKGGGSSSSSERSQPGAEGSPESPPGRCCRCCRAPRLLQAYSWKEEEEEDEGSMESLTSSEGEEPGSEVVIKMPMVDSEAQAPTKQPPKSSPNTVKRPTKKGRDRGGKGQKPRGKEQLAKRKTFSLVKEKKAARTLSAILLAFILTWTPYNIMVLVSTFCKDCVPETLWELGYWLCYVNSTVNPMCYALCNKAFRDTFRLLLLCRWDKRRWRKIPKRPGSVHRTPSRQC
Procedure, shortened: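 CHO cells expressing rat M1 receptor, recovered overnight, were pre-incubated 10 min with compound, then stimulated 30 min with carbachol at EC80 (200 nM) in LiCl-containing buffer, pH 7.4. IP1 accumulation was read by HTRF (620/665 nm).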

[12] = biological target: Pyruvate kinase (Leishmania mexicana) (UniProt Q27686); test: qHTS Validation Assay for Inhibitors of Leishmania Mexicana Pyruvate Kinase (AID 945);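 further: 0% = DMSO only neutral control wells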
Pyruvate kinase (Leishmania mexicana), sequence (Q27686 2-499 E452W): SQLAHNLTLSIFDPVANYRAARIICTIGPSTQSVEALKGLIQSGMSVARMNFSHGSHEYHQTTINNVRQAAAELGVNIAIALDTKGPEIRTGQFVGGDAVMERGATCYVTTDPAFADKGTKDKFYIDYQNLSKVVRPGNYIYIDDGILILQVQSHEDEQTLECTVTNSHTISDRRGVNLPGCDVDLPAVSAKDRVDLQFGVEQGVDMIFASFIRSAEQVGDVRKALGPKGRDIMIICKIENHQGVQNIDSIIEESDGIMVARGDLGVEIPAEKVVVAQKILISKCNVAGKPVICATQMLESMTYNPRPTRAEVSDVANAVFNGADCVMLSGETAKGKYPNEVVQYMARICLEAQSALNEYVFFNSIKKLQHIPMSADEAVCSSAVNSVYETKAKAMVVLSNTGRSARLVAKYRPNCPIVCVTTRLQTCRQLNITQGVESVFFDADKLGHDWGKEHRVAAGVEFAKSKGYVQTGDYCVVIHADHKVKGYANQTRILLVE
Procedure, shortened: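 Mutant LmPYK (E451W), 0.2 nM, plus 0.5 mM PEP and 0.1 mM ADP in 50 mM imidazole pH 7.2 containing 0.01% Tween 20 and 0.05% BSA. Incubated 1 h at room temperature; luminescence via PKLight, normalized to DMSO.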

[13] = biological target: Pyruvate kinase PKM (Homo sapiens) (UniProt P14618); test: qHTS Assay for Activators of Human Muscle Pyruvate Kinase (AID 954; active means well fitted curve in the direction sought with a large enough effect, not every such curve was filed as active;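 further: 0% = uninhibited enzyme and -100% = no enzyme or full thiadiazolimine inhibition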)
Pyruvate kinase PKM (Homo sapiens), sequence (P14618 whole entry, looked up): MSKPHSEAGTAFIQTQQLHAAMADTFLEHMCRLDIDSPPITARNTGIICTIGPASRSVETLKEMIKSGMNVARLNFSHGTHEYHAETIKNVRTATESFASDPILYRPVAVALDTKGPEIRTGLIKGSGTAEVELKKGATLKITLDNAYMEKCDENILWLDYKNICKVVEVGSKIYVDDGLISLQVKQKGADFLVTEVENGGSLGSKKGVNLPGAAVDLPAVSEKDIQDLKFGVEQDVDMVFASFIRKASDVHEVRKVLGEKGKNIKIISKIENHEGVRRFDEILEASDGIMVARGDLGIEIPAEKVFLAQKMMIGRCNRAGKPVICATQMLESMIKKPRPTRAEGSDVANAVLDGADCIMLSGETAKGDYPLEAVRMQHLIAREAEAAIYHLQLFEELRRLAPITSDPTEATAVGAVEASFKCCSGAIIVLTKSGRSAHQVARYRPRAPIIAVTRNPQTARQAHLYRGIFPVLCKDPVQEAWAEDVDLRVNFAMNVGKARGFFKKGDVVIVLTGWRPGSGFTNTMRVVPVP
Procedure, shortened: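 Human PKM2 activity is measured as ATP generation, detected by luciferase-coupled luminescence. The enzyme (0.1 nM) acts on 0.5 mM PEP and 0.1 mM ADP for 1 h at ambient temperature; data are normalized to uninhibited and full-inhibition wells.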

[14] = biological target: Alpha-galactosidase A (Homo sapiens) (UniProt P06280); test: Counterscreen for Glucocerebrosidase Inhibitors: qHTS Assay for Human alpha-Galactosidase at pH 4.5 (AID 992); further: 0% is about no effect
Alpha-galactosidase A (Homo sapiens), sequence (P06280 whole entry, looked up): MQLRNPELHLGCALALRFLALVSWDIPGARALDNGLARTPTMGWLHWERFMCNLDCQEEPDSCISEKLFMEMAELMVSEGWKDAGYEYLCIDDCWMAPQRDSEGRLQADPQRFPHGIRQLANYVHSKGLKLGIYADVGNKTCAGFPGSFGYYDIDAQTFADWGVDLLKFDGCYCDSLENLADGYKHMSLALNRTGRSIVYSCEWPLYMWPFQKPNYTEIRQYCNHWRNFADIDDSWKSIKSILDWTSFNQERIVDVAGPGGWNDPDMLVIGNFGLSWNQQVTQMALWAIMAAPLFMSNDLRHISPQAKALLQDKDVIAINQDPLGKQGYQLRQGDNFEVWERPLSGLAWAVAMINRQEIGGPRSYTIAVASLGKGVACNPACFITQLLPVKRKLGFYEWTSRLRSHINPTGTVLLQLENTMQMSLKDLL
Procedure, shortened: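 Quantitative HTS: compounds tested from 0.7 nM up to 77 uM against 2 nM enzyme with 80 uM 4-MU alpha-D-galactopyranoside. The 20 min room-temperature reaction is stopped with 1M NaOH/1M glycine, pH 10.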

[15] = biological target: alpha-glucosidase (Oryza sativa, rice) (UniProt Q653V4); test: Counterscreen for Glucocerebrosidase Inhibitors: qHTS Assay for Rice alpha-Glucosidase at pH 5.0 (AID 997);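 further: 0% = full activity with enzyme and -100% = basal without enzyme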
Procedure, shortened: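 Rice alpha-glucosidase (4 nM final) with 400 uM 4-methylumbelliferyl-alpha-D-glucopyranoside in citrate buffer pH 5.0, 20 min at room temperature, stopped at pH 10; fluorescence 365/440 nm, compounds 0.7 nM–77 uM, AC50 from Hill fits.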

[16] = Counterscreen for APE1 Inhibitors: Fluorescent Dye Displacement Validation Assay (AID 1707);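 further: plate controls were ThO with dsDNA and no compound for no effect and ThO without dsDNA for full effect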
Procedure, shortened: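 Compounds are scored by their ability to displace Thiazole Orange (250 nM) from a 50 nM TAMRA-tagged duplex bearing a tetrahydrofuran abasic site. Buffer is 50 mM Tris-HCl pH7.5, 50mM NaCl, 2 mM MgCl2, 0.01% Tween-20.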

[17] = qHTS for differential inhibitors of proliferation of Plasmodium falciparum line 7G8 (AID 1815);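 further: parasite growth measured after three days of incubation; plate controls were vehicle wells for no effect and reference inhibitor wells for full effect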
[18] = qHTS for differential inhibitors of proliferation of Plasmodium falciparum line GB4 (AID 1816); conditions: Potency: Plasmodium falciparum GB4 proliferation inhibition;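 further: parasite growth measured after 72 h incubation; 0% = vehicle DMSO and -100% = reference inhibitor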
[19] = qHTS for differential inhibitors of proliferation of Plasmodium falciparum line 3D7 (AID 1876);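 further: parasite growth measured after three days of culture; 0% = vehicle wells and -100% = reference inhibitor wells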
[20] = qHTS for differential inhibitors of proliferation of Plasmodium falciparum line D10 (AID 1877);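 further: parasites grown with compound for 72 h before DNA staining; plate controls were vehicle wells for no effect and reference inhibitor wells for full effect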
[21] = qHTS for differential inhibitors of proliferation of Plasmodium falciparum line Dd2 (AID 1882); conditions: Potency: Plasmodium falciparum Dd2 proliferation inhibition;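 further: compound exposure of 72 h on infected erythrocytes; plate controls were DMSO vehicle for no effect and 0.29 µM artemisinin for full effect; nearly all actives have a fitted effect of over 65% in size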
Procedure, shortened: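 SYBR Green I DNA fluorescence read-out, ex 485/em 535 nm. Signals were normalized to 0.29 uM artemisinin and DMSO wells, then corrected using vehicle-only plates flanking each stack. Parasite growth ran 72 h in erythrocytes before lysis.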

[22] = qHTS for differential inhibitors of proliferation of Plasmodium falciparum line W2 (AID 1883); conditions: Potency: Plasmodium falciparum W2 proliferation inhibition;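 further: parasites grown with compound for 72 h before lysis and staining; 0% = vehicle wells and -100% = control inhibitor wells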
[23] = qHTS for differential inhibitors of proliferation of Plasmodium falciparum line HB3 (AID 1886); conditions: Potency: Plasmodium falciparum HB3 proliferation inhibition;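 further: parasites grown with compound for 72 h before SYBR Green readout; plate controls were vehicle for no effect and reference inhibitor for full effect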
[24] = qHTS Assay for Modulators of Human Peripheral Myelin Protein 22 (PMP22) Expression/Activity (AID 1967; active means well fitted curve in the direction sought with a large enough effect in the signal ratio; the % refers to the signal ratio;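 further: 0% = untreated cells and 100% end not stated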)
Procedure, shortened: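 Engineered MSC80 cells, Pmp22-promoter green and EF-alpha red luciferase reporters; 24h compound treatment at 37 °C. Concentration-response fits on green, red and ratio signals, each overlap-corrected, with %Activity normalized to untreated wells.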

[25] = biological target: Ferritin light chain (Equus caballus) (UniProt P02791); test: qHTS Validation Assay for Identification of Novel General Anesthetics (AID 2323); further: on the % scale 0 is the no-effect control and ±100 the full control effect
Ferritin light chain (Equus caballus), sequence (P02791 2-175 limits assumed): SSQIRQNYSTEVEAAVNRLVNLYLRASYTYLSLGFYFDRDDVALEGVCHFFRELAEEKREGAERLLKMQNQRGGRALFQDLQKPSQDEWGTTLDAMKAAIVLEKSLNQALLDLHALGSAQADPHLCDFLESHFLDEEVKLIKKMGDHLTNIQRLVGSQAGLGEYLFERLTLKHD
Procedure, shortened: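 Normalized fluorescence response, scaled between free 1-AMA and 1-AMA/apoferritin complex, fitted to a four-parameter Hill equation for concentration-effect values. Binding mix: 10 uM horse-spleen apoferritin, 50% saturated 1-AMA in PBS; read 380/535 nm after 10 min.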

[26] = biological target: ATP-dependent DNA helicase Q1 (Homo sapiens) (UniProt P46063); test: qHTS Validation Assay for Inhibitors of RecQ-Like Dna Helicase 1 (RECQ1) (AID 2353);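 further: plate controls were DMSO vehicle for no effect and enzyme-free control for full effect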
Procedure, shortened: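 50 nM RECQ1T1 preincubated 15 min with compound in Tris pH 8.0 buffer with MgCl2, DTT, Tween-20 and 2.5 ug/ml poly(dI-dC); started with 200 nM TAMRA/BHQ-2 forked duplex and 2 mM ATP. Unwinding read as fluorescence (525/598 nm), two reads 2 h apart.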

[27] = biological target: RecQ-like DNA helicase BLM (Homo sapiens) (UniProt P54132); test: qHTS Validation Assay for Inhibitors of Bloom's syndrome helicase (BLM) (AID 2364);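 further: plate controls were DMSO vehicle for no effect and enzyme-free control for full effect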
Procedure, shortened: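 50 nM BLM preincubated 15 min at room temperature with compound in pH 8.0 Tris buffer containing 2.5 ug/ml poly(dI-dC); started with 200 nM TAMRA/BHQ-2 forked duplex and 2 mM ATP (final). Unwinding read as TAMRA fluorescence increase, two reads 2 h apart.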

[28] = Validation screen for small molecules that induce DNA re-replication in MCF 10A normal breast cells (AID 463097); further: 0% is about no effect; nearly all actives have a fitted effect of over 60% in size
Procedure, shortened: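 Following 48 hr compound incubation (37 C, 5% CO2), MCF 10A cells receive Hoechst for 40 min at 37 C. Nuclei are then scanned (excitation 405 nm, emission 500-530 nm) for total fluorescence intensity.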

[29] = Quantitative high throughput screen for delayed death inhibitors of the malarial parasite plastid, 96 hour incubation (AID 488745); further: on the % scale 0 is the no-effect control and ±100 the full control effect; nearly all actives have a fitted effect of over 70% in size
Procedure, shortened: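 P. falciparum carrying an integrated firefly luciferase reporter, grown in erythrocytes (2% hematocrit, 0.1% parasitemia final) in RPMI 1640/0.5% Albumax, was exposed to compound for 96 h (two generations) at 37 C, 5% CO2. Luminescence decrease indicated growth inhibition.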

[30] = Quantitative high throughput screen for delayed death inhibitors of the malarial parasite plastid, 48 hour incubation (AID 488752); further: on the % scale 0 is the no-effect control and ±100 the full control effect; nearly all actives have a fitted effect of over 65% in size
Procedure, shortened: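 Erythrocytes infected with P. falciparum carrying an integrated firefly luciferase reporter (2% hematocrit, 0.1% parasitemia final) were exposed to compounds in RPMI 1640/0.5% Albumax for 48 h at 37 C, 5% CO2. Growth inhibition was scored as reduced luminescence.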

[31] = biological target: M-phase phosphoprotein 8 (Homo sapiens) (UniProt Q99549); test: qHTS Validation Assay for Inhibitors for MPP8 Chromodomain Interactions with Methylated Histone Tails (AID 488949);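 further: 50 nM MPP8 with 50 nM peptide preformed then compounds added for 30 min; AlphaScreen signal from MPP8 chromodomain bound to biotinylated H3K9me3 peptide; top concentration of the series differs between compounds; on the % scale 0 is the no-effect control and ±100 the full control effect; nearly all actives have a fitted effect of over 55% in size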
M-phase phosphoprotein 8 (Homo sapiens), sequence (Q99549 whole entry, looked up): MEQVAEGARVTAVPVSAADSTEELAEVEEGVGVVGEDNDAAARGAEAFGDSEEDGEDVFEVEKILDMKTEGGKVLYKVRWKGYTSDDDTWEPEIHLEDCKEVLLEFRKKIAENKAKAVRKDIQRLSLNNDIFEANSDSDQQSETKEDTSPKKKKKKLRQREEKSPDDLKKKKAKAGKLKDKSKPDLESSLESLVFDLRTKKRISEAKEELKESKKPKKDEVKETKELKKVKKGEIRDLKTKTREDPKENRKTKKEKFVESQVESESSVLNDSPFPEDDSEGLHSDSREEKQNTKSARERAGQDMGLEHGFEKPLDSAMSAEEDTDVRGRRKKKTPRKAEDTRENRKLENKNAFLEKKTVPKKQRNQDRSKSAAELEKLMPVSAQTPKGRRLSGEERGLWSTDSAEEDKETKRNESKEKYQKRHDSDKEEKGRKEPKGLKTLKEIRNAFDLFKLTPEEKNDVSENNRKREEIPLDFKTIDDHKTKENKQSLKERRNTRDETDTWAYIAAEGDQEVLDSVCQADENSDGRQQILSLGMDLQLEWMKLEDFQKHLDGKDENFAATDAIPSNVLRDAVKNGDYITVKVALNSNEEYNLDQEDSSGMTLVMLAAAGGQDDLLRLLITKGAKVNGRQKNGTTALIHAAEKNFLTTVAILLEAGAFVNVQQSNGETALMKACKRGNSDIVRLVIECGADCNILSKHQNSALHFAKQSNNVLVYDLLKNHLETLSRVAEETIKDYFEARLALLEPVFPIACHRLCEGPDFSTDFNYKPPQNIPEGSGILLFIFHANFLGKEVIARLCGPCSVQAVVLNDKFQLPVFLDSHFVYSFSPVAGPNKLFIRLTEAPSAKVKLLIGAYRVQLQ
Procedure, shortened: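 Chemiluminescent proximity assay: histidine-tag capture via nickel acceptor beads, biotin peptide via streptavidin donor beads. Protein and peptide each at 50 nM, pH 7.4, with 30 min incubations at room temperature for complex formation, compound exposure and bead binding.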

[32] = biological target: Thyrotropin receptor (Homo sapiens) (UniProt P16473); test: qHTS Assay for Antagonists of the Thyroid Stimulating Hormone Receptor (AID 488980); further: 0% is about no effect
Procedure, shortened: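 Inhibition of TSH-stimulated cAMP accumulation was quantified by homogeneous time-resolved FRET in TSHR-transfected HEK293 cells. Agonist: TSH, 4 nM final (EC80).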

[33] = biological target: Thyrotropin-releasing hormone receptor (Homo sapiens) (UniProt P34981); test: qHTS for Small Molecule Agonists and Allosteric Enhancers of Human TRH Receptor: Validation Screen for Agonists (AID 493127;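 active means calcium activation more than 3 SD above the typical response in the agonist read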;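 further: intracellular calcium rise by fluo-8 fluorescence before TRH EC20 addition; 0% is about no effect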); conditions: TRH receptor agonist cell assay; at 2 µM; stronger effect = higher value
Procedure, shortened: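 TRHR-expressing cells were plated overnight in serum-containing medium, then loaded with fluo-8 calcium dye at room temperature for 30 min–1.5 h. After a 10 s baseline, compound was pin-transferred and calcium fluorescence (ex 480/em 530) read kinetically for agonist response.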

[34] = biological target: Galactokinase (Homo sapiens) (UniProt P51570); test: qHTS Validation Assay for Inhibitors of Human Galactokinase (GALK) (AID 493189); further: 0% is about no effect
Galactokinase (Homo sapiens), sequence (P51570 whole entry, looked up): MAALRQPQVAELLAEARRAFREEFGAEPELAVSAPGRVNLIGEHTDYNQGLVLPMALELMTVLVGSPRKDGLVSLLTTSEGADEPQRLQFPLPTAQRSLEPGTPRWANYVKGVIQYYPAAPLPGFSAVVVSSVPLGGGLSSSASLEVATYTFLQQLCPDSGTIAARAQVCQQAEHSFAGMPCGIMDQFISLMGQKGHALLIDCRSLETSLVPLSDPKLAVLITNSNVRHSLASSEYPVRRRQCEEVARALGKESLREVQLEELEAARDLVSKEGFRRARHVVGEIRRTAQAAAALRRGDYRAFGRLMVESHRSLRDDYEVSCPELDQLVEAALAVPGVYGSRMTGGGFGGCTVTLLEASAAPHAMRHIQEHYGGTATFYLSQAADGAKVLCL
Procedure, shortened: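 Enzyme activity is inferred from ATP consumption: human GALK phosphorylates galactose (100 uM) using 35 uM ATP for 1 h at room temperature, and luciferase-based Kinase-Glo Plus reports unconsumed ATP.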

[35] = Validation screen for small molecules that induce DNA re-replication in SW480 colon adenocarcinoma cells (AID 504364); further: 0% is about no effect
Procedure, shortened: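 SW480 cells seeded at 250 per well were exposed to compound or DMSO for 48 hr at 37 C, 5% CO2, then stained with Hoechst for 40 min. DNA content per nucleus was imaged (405 nm ex, 500-530 nm em).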

O=S(=O)(O)C1CCNCC1
inactive: activity change, negative = inhibition [1] 5.14% [at 38 µM] | Potency [2] | outcome [3] | Potency [4] > 46 µM | Potency [5] > 46 µM | Potency [6] | Potency [7] | Potency [8] | activation [9] 1.41% | outcome [10] | Potency [11] | outcome [12] | outcome [13] | outcome [14] | outcome [15] | outcome [16] | Potency [17] | Potency [18] | Potency [19] | Potency [20] | Potency [21] | Potency [22] | Potency [23] | outcome [24] | outcome [25] | outcome [26] | Potency [27] | Potency [28] | Potency [29] | Potency [30] | Potency [31] | outcome [32] | activation [33] 0.125% | outcome [34] | Potency [35]
